Measured values: PubChem BioAssay (NCATS)
Results filed as inconclusive are left out. Calls of active or inactive are those of the source. Calls come from the whole dose curve; as a rule, active = well fitted inhibition curve with a large enough effect; inconclusive = small, poorly fitted or top-dose-only effect; inactive = no such curve, though single readings can be large or run the other way.

System: not listed separately
Assay: Primary qHTS for inhibitors of nuclear receptor binding SET domain protein 2 (NSD2) in an RCH-ACV wild type WT cells (2C) (AID 1645877); note: nearly all actives have a fitted effect of over 70% in size; note: potency is the fitted concentration of half-maximal effect
Settings: RCH-ACV (leukaemia line) NSD2 WT (2C) viability, CellTiter-Glo, 72 h; series mostly up to 44.9 µM

| SMILES | Potency |
| --- | --- |
| Cc1cc(=O)oc2c(C=O)c(O)ccc12 | 16.3 µM (active) |
| C[C@]12C[C@@H](O)[C@@H]3C[C@@]1(O[C@@H]1O[C@H](CO)[C@@H](O)[C@H](O)[C@H]1O)[C@]3(COC(=O)c1ccccc1)C(=O)O2 | inactive |
| CC(O)c1cc(C(=O)N[C@@H](C)Cn2ccc(-c3ccc(C#N)c(Cl)c3)n2)n[nH]1 (some centres not stated) | 20.9 µM (active) |
| CCN(CC)c1ccc2c(O)c(C=Nc3ccc(CC(=O)O)c(-c4c5c(nc6ccccc46)CCC(C(=O)NN)C5)c3)c(=O)oc2c1 (configuration not stated) | 4.59 µM (active) |
| C=C1C(OC2OCC(O)C(O)C2O)CC2C(C)(C)C(O)CCC2(C)C1CC/C(C)=C\CO (configuration not stated) | 8.93 µM (active) |
| COc1cc2c(c(OC)c1CC=C(C)C)C[C@H](c1ccc(O)cc1O)CO2 | inactive |
| CC1(C)CC[C@]2(C(=O)O[C@@H]3O[C@H](CO)[C@@H](O)[C@H](O)[C@H]3O)CC[C@]3(C)C(=CCC4[C@@]5(C)C[C@@H](O)[C@H](O)C(C)(C)C5CC[C@]43C)C2[C@@H]1O (some centres not stated) | inactive |
| CO[C@H]1O[C@@H]2O[C@]3(C)CC[C@H]4[C@H](C)CC[C@@H]([C@H]1C)[C@@]24OO3 | 7.28 µM (active) |
| CC/C=C/CC1=C(CCCCC(CCC(=O)O)OC(C)=O)CCC1=O (configuration not stated) | 12.7 µM (active) |
| COC(=O)C1(C)CCC2(C(=O)O)CCC3(C)C(=CCC4C5(C)CC(O)C(OC6OCC(O)C(O)C6O)C(C)(CO)C5CCC43C)C2C1 (configuration not stated) | inactive |
| C/C(=C/CO)CC[C@@H]1[C@@](C)(O)CCC2C(C)(C)CCC[C@]21C (some centres not stated) | inactive |
| OC[C@@]1(O)CO[C@@H](OC[C@H]2O[C@@H](Oc3c[nH]c4ccccc34)[C@H](O)[C@@H](O)[C@@H]2O)[C@@H]1O | inactive |
| Cc1cc(N(C)C)ccc1-c1nc2ccc(-c3nc4ccc(N5CCN(C)CC5)cc4[nH]3)cc2[nH]1 | 0.258 µM (active) |

Molecular target: Catechol O-methyltransferase (Homo sapiens) (UniProt P21964)
Assay: Confirmatory Screen for Target Class Profiling of Small Molecule Inhibitors of Methyltransferases (AID 1745852)
Settings: MTase-Glo luminescence, SAH detection, recombinant enzyme; measured here: COMT max response; stronger effect = lower value

Catechol O-methyltransferase (Homo sapiens), sequence (P21964 whole entry, looked up): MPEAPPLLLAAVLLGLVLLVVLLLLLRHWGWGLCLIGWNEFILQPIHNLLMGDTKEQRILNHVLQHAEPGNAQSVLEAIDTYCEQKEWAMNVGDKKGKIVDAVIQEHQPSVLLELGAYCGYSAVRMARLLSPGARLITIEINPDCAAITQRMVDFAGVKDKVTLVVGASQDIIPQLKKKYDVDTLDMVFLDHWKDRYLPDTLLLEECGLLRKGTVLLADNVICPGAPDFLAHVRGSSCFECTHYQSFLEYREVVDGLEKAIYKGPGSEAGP

| SMILES | activity |
| --- | --- |
| CN1CCN(C(=O)c2ccc3cc(CCNc4ncnc5ccc(C#N)cc45)ccc3c2)CC1 | -7.48% |
| O=C(O)/C=C/c1ccc(-c2ccc(O)c(C34CC5CC(CC(C5)C3)C4)c2)cc1 | 0.235% |
| CC(C)CCC1(O)C(=O)C(C)(C)C(O[C@@H]2O[C@H](CO)[C@@H](O)[C@H](O)[C@H]2O)C(C)(C)C1O (some centres not stated) | -56.9% |
| C=C(C(=O)O)C1CC(O)C2(C)CCCC(=C)C2C1 (configuration not stated) | -51% |
| C=C(C(=O)O)[C@@H]1CC[C@@]2(C)CC[C@H](O)[C@@]2(C(C)=O)C1 | -66.3% |
| CC1=C(C(=O)OCc2ccccc2)C(c2ccc(-c3ccccc3)cc2)NC(=O)N1CCCCCC(=O)O (configuration not stated) | -3.43% |
| C=C1C(=O)O[C@@H]2/C=C(\C)C(=O)/C=C/[C@](C)(O)C[C@@H](OC(=O)C(C)C)[C@@H]12 | -80.2% |
| CC1(C)[C@@H](O)CC[C@]2(C)[C@H]3CC=C4[C@@H]5C[C@](C)(C(=O)O)CC[C@]5(C)CC[C@@]4(C)[C@]3(C)CC[C@@H]12 | -16.8% |
| C=C1C(=O)OC2CC3(C)C(CC12)C(C)=CC(O)C3OC(C)=O (configuration not stated) | -65.4% |
| Cc1ccc([N+](=O)[O-])cc1S(=O)(=O)N(C)/N=C/c1cnc2ccc(Br)cn12 | -16.2% |
| COc1cc(/C=C/C(=O)OC[C@H]2O[C@@](CO)(O[C@H]3O[C@H](CO)[C@@H](O)[C@H](O)[C@H]3O)[C@@H](OC(=O)/C=C/c3ccc(O)c(OC)c3)[C@@H]2O)ccc1O | -51% |
| Cc1cc(=O)oc2c(C=O)c(O)ccc12 | -6.39% |
| COc1cc2c(cc1OC)N1C(=O)C[C@]34C=CCN5CC[C@@H]2[C@@H](CC3)[C@]514 | -18.8% |
| CC1=C(CCC(C)O[C@@H]2O[C@H](CO)[C@@H](O)[C@H](O)[C@H]2O)C(C)(C)CCC1=O (some centres not stated) | -64% |
| C[C@]12C[C@@H](O)[C@@H]3C[C@@]1(O[C@@H]1O[C@H](CO)[C@@H](O)[C@H](O)[C@H]1O)[C@]3(COC(=O)c1ccccc1)C(=O)O2 | -66.1% |
| CCN(CC)c1ccc2c(O)c(C=Nc3ccc(CC(=O)O)c(-c4c5c(nc6ccccc46)CCC(C(=O)NN)C5)c3)c(=O)oc2c1 (configuration not stated) | -17% |
| C/C=C/c1ccc2c(c1)[C@@H](C)[C@H](c1ccc(O)cc1)O2 | -8.28% |
| CC1(C)CC[C@]2(C(=O)O[C@@H]3O[C@H](CO)[C@@H](O)[C@H](O)[C@H]3O)CC[C@]3(C)C(=CCC4[C@@]5(C)C[C@@H](O)[C@H](O)C(C)(C)C5CC[C@]43C)C2[C@@H]1O (some centres not stated) | -85.2% |
| Cc1cc(N(C)C)ccc1-c1nc2ccc(-c3nc4ccc(N5CCN(C)CC5)cc4[nH]3)cc2[nH]1 | -4.96% |
